According to PubChem BioAssay (Tox21):
Records with an inconclusive call do not appear. Activity calls are given as the source filed them. Unless noted, calls follow the shape of the dose curve; as a rule, active = well fitted curve in the direction sought with a large enough effect in the repeat runs; inconclusive = weak or mixed curves; inactive = no such curve, though single readings can be large; an effect the other way counts as inactive or inconclusive.

What was measured:
[1] = qHTS assay for small molecule agonists of the p53 signaling pathway (AID 651631; calls by dose curve; also: nearly all actives have a fitted effect of over 15% in size; also: potency is read from the fitted curve at half-maximal effect)
Method in brief: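 HCT-116 p53RE-bla reporter line, 16 h compound treatment at 37 °C, then fluorescence after 2 h with B/G FRET substrate.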

[2] = qHTS assay for small molecules that induce genotoxicity in human embryonic kidney cells expressing luciferase-tagged ATAD5 (AID 651632); also: nearly all actives have a fitted effect of over 15% in size
Method in brief: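 HEK293T cells carrying a luciferase reporter tagged to ATAD5 were exposed to compound or DMSO vehicle for 16 hr at 37C, 5% CO2. Amplite was added, and after 30 min at room temperature luciferase activity was read as a marker of ATAD5 induction.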

[3] = qHTS assay for small molecule agonists of the p53 signaling pathway - cell viability (AID 651633; calls by dose curve; also: nearly all actives have a fitted effect of over 30% in size; also: potency is read from the fitted curve at half-maximal effect)
Method in brief: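 p53RE-bla cells were treated with compound for 16 hours at 37 C. Cytotoxicity was then measured as CellTiter-Glo luminescence after 30 min at room temperature.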

[4] = qHTS assay for small molecules that induce genotoxicity in human embryonic kidney cells expressing luciferase-tagged ATAD5 - cell viability (AID 651634; calls by dose curve; also: nearly all actives have a fitted effect of over 25% in size)
Method in brief: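 HEK293T cells expressing luciferase-tagged ATAD5 were exposed to compound or DMSO for 15.5 hr at 37C, 5% CO2. Viability was then read as live-cell protease activity by CellTiter-Fluor fluorescence after 30 min at 37C.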

[5] = qHTS assay for small molecule disruptors of the mitochondrial membrane potential - cell viability (AID 720634; calls by dose curve;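 also: human HepG2 liver cancer cells; series mostly up to about 83 µM; nearly all actives have a fitted effect of over 20% in size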)
Method in brief: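 HepG2 cells seeded overnight at 37 C, then exposed to compound or DMSO for 1 hr at 37 C, 5% CO2. m-MPI dye added, then CellTiter-Glo for 30 min at room temperature; viability read as ATP luminescence.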

[6] = qHTS assay to test for compound auto fluorescence at 590 nm (red) in HepG2 cells (AID 720674)
Method in brief: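 Fluorescence at 590 nm emission following 540 nm excitation was recorded from HepG2 wells one hour after compound transfer, with DMSO-only wells as vehicle and Rose Bengal sodium equivalency as the scale.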

[7] = qHTS assay to test for compound auto fluorescence at 535 nm (green) in HepG2 cells (AID 720675)
[8] = qHTS assay to test for compound auto fluorescence at 460 nm (blue) in HEK293 cells (AID 720678)
Method in brief: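 Auto fluorescence in the blue band was quantified as triamterene equivalency. HEK293 cells were seeded at 2,000/well, dosed after a 4-5 hr attachment, and kept overnight at 37C before the 405/460 nm reading.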

[9] = qHTS assay to test for compound auto fluorescence at 590 nm (red) in HEK293 cells (AID 720679)
Method in brief: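 Autofluorescence equivalency to Rose Bengal sodium, 540/590nm, in HEK293 cells exposed overnight to 23 nL compound per well.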

[10] = qHTS assay to test for compound auto fluorescence at 535 nm (green) in HEK293 cells (AID 720680)
[11] = qHTS assay to test for compound auto fluorescence at 460 nm (blue) in HEK293 cell free culture (AID 720681)
Method in brief: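 Compounds were added to cell-free DMEM with 10% FBS and fluorescence read directly. The blue channel used 405 nm excitation and 460 nm emission, with triamterene as the reference fluorophore.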

[12] = qHTS assay to test for compound auto fluorescence at 535 nm (green) in HEK293 cell free culture (AID 720682)
Method in brief: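 Steps: dispense DMEM/10% FBS into empty wells; pin in compound or DMSO; measure fluorescence at 485/535 nm. Values are fluorescein equivalents.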

[13] = qHTS assay to test for compound auto fluorescence at 590 nm (red) in HEK293 cell free culture (AID 720683)
Method in brief: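 Cell-free wells of DMEM with 10% FBS received compound, and intrinsic fluorescence was read at excitation/emission 540/590 nm. Values expressed as equivalence to Rose Bengal sodium.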

[14] = qHTS assay to test for compound auto fluorescence at 590 nm (red) in HepG2 cell free culture (AID 720684)
Method in brief: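 Compounds are added to culture medium (MEM, 10% FBS) lacking cells, then fluorescence is read at excitation 540 nm, emission 590 nm, with Rose Bengal sodium as the equivalency standard.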

[15] = qHTS assay to test for compound auto fluorescence at 460 nm (blue) in HepG2 cell free culture (AID 720685)
Method in brief: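 Compound (23 nL) or DMSO pinned into cell-free MEM with 10% FBS; blue fluorescence read at 405/460 nm excitation/emission, expressed as auto-fluorescence equivalency to triamterene.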

[16] = qHTS assay to test for compound auto fluorescence at 535 nm (green) in HepG2 cell free culture (AID 720686)
[17] = qHTS assay to test for compound auto fluorescence at 460 nm (blue) in HepG2 cells (AID 720687)
Method in brief: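 HepG2 cells in MEM with 10% FBS, attached overnight at 37 C, were exposed to compound or DMSO for 1 hr at 37 C, 5% CO2. Blue fluorescence was read at 405/460 nm, with triamterene as reference fluorophore.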

[18] = molecular target: Glucocorticoid receptor (Homo sapiens) (UniProt P04150); assay: qHTS assay to identify small molecule agonists of the glucocorticoid receptor (GR) signaling pathway (AID 720691; active = well fitted activation curve with a large enough effect in the signal ratio in the repeat runs, not every such curve was filed as active; the % refers to the signal ratio)
Method in brief: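 GR-bla HeLa cells (beta-lactamase reporter under glucocorticoid response element) were plated 4 h at 37 C/5% CO2, given compounds in DMSO, and incubated 18 h at 37 C. LiveBLAzer B/G FRET substrate was added for 2 h at room temperature, then fluorescence intensity read.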

[19] = molecular target: Glucocorticoid receptor (Homo sapiens) (UniProt P04150); assay: qHTS assay to identify small molecule antagonists of the glucocorticoid receptor (GR) signaling pathway (AID 720692; active = well fitted inhibition curve with a large enough effect in the signal ratio in the repeat runs, not every such curve was filed as active; the % refers to the signal ratio)
Method in brief: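 GR-bla HeLa cells (beta-lactamase reporter under glucocorticoid response element) were pre-plated 4 h at 37 C, treated with compounds plus 5 nM dexamethasone (final) for 18 h, then read by LiveBLAzer B/G FRET fluorescence after 2 h.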

Measured: Potency

Glucocorticoid receptor (Homo sapiens), sequence (P04150 whole entry, looked up): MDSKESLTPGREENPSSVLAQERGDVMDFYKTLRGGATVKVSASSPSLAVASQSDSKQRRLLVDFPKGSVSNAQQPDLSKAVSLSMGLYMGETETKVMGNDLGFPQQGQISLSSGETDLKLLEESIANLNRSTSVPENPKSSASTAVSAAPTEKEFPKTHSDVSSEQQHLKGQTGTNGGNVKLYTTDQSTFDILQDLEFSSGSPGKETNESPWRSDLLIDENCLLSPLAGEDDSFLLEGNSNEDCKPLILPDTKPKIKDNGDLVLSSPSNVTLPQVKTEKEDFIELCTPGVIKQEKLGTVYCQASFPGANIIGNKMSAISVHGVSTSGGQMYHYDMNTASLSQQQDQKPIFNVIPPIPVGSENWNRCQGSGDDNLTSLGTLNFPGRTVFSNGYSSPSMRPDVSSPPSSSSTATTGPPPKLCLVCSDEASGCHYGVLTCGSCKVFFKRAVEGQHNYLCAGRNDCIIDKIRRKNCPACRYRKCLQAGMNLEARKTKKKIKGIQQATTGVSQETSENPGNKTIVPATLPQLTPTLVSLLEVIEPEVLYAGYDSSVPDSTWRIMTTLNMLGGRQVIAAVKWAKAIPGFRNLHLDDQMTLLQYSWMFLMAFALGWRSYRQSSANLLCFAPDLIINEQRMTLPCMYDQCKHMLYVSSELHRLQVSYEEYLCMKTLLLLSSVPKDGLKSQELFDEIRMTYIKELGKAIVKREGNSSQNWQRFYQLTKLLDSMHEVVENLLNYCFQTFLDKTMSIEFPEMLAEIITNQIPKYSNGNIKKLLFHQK

COC(C(=O)O)c1ccccc1 (configuration not stated)
inactive: [1] | [2] | [3] | [4] | [5] | [6] | [7] | [8] | [9] | [10] | [11] | [12] | [13] | [14] | [15] | [16] | [17] | [18] | [19]

CC(C)[C@H](N)C(=O)OCCOCn1cnc2c(=O)[nH]c(N)nc21
inactive: [1] | [2] | [3] | [4] | [5] | [6] | [7] | [8] | [9] | [10] | [11] | [12] | [13] | [14] | [15] | [16] | [17] | [18] | [19]

C=CC(=O)OCCCCCC
inactive: [1] | [2] | [3] | [4] | [5] | [6] | [7] | [8] | [9] | [10] | [11] | [12] | [13] | [15] | [16] | [17]

CCCCc1ccc(N)cc1
inactive: [1] | [2] | [3] | [4] | [5] | [6] | [7] | [8] | [9] | [10] | [11] | [12] | [13] | [14] | [15] | [16] | [18] | [19]

COc1cc(CCC(C)=O)ccc1O
inactive: [1] | [2] | [3] | [4] | [5] | [6] | [7] | [8] | [9] | [10] | [11] | [12] | [13] | [14] | [15] | [16] | [17] | [18] | [19]

CCC(=O)c1cccc(Cl)c1
inactive: [1] | [2] | [3] | [4] | [5] | [6] | [7] | [8] | [9] | [10] | [11] | [12] | [13] | [14] | [15] | [16] | [17] | [18] | [19]

c1ccc2cnncc2c1
inactive: [1] | [2] | [3] | [4] | [5] | [6] | [7] | [8] | [9] | [10] | [11] | [12] | [13] | [14] | [15] | [16] | [17] | [18] | [19]

C=C(C)C(=O)NCCC[N+](C)(C)C
inactive: [1] | [2] | [3] | [4] | [5] | [6] | [7] | [8] | [9] | [10] | [11] | [12] | [13] | [14] | [15] | [16] | [17] | [18] | [19]

NC(=O)Nc1nc2ccccc2[nH]1
inactive: [1] | [2] | [3] | [4] | [5] | [6] | [7] | [8] | [9] | [10] | [11] | [12] | [13] | [15] | [16]

CN1[C@@H]2CC[C@H]1CC(NC(=O)n1c(=O)[nH]c3ccccc31)C2 (some centres not stated)
inactive: [1] | [2] | [3] | [4] | [5] | [6] | [7] | [8] | [9] | [10] | [11] | [12] | [13] | [14] | [15] | [16] | [18] | [19]

O=C(O)CCNC(=O)c1ccc(N=Nc2ccc(O)c(C(=O)O)c2)cc1
inactive: [1] | [2] | [3] | [4] | [5] | [6] | [7] | [8] | [9] | [10] | [11] | [12] | [13] | [14] | [15] | [16] | [17] | [18] | [19]

COC(=O)[C@H]1[C@H]2C[C@@H]3c4[nH]c5cc(OC)ccc5c4CCN3C[C@H]2C[C@@H](OC(=O)COc2ccc(OC)cc2)[C@@H]1OC
inactive: [1] | [2] | [3] | [4] | [5] | [6] | [7] | [8] | [9] | [10] | [11] | [12] | [13] | [14] | [15] | [16] | [17] | [18]

OC1OC[C@@H](O)[C@H](O)[C@H]1O (some centres not stated)
inactive: [1] | [2] | [3] | [4] | [5] | [6] | [7] | [8] | [9] | [10] | [11] | [12] | [13] | [14] | [15] | [16] | [17]

CCCCCCCCCCCl
inactive: [1] | [2] | [3] | [4] | [5] | [6] | [7] | [8] | [9] | [10] | [11] | [12] | [13] | [14] | [15] | [16] | [17] | [18]

C[C@H]1O[C@@H](n2cc(F)c(=O)[nH]c2=O)[C@H](O)[C@@H]1O
inactive: [2] | [4] | [5] | [6] | [7] | [8] | [9] | [10] | [11] | [12] | [13] | [14] | [15] | [16] | [17] | [18] | [19]
active: [1] 21.1 µM | [3] 8.41 µM
